Test results taken from the supplement of paper PMC8371130.
Structures can show the parent of a compound that is named as a salt.

Test system: HL-1
Test: relative cell viability (CellTiter-Glo) vs DMSO control (% of DMSO control); higher = more viable cells
How it was run: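 HL-1 mouse atrial cardiomyocytes were plated in 384-well plates at 1000 cells per well together with compounds at 40, 200, 1000 or 5000 nM in 0.01% DMSO. One day later, cells went to a hypoxic workstation (1% O2) for 48 h, then were reoxygenated for 24 h in a normal incubator, or stayed in normoxia for the same time. Cell viability was read by CellTiter-Glo luminescence and normalised to vehicle-treated control cells.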

[1] = oxygen condition: hypoxia 48 h (1% O2) + reoxygenation 24 h, 40 nM
[2] = oxygen condition: hypoxia 48 h (1% O2) + reoxygenation 24 h, 200 nM
[3] = oxygen condition: hypoxia 48 h (1% O2) + reoxygenation 24 h, 1000 nM
[4] = oxygen condition: hypoxia 48 h (1% O2) + reoxygenation 24 h, 5000 nM
[5] = oxygen condition: normoxia 72 h, 40 nM
[6] = oxygen condition: normoxia 72 h, 200 nM
[7] = oxygen condition: normoxia 72 h, 1000 nM
[8] = oxygen condition: normoxia 72 h, 5000 nM

SMILES	relative cell viability [1]	relative cell viability [2]	relative cell viability [3]	relative cell viability [4]	relative cell viability [5]	relative cell viability [6]	relative cell viability [7]	relative cell viability [8]
O=P(O)(O)C(O)(Cn1ccnc1)P(=O)(O)O [Zoledronic Acid]	104	100	100	111	104	107	102	109
CCN(Cc1ccncc1)C(=O)C(CO)c1ccccc1 (stereo unspecified) [Tropicamide]	102	99.4	101	107	99.4	102	101	104
COc1cc2/c(=N/c3ccc(Br)cc3F)nc[nH]c2cc1OCC1CCN(C)CC1 [Vandetanib]	110	115	115	102	113	112	116	102
NC12CC3CC(CC(C3)C1)C2 [Amantadine hydrochloride]	107	110	93.3	32.7	102	101	101	84.9
Cc1cccc(Nc2ccncc2S(=O)(=O)NC(=O)NC(C)C)c1 [Torsemide]	103	102	107	106	106	112	112	105
CCC(=O)O[C@]1(C(=O)CCl)[C@@H](C)C[C@H]2[C@@H]3CCC4=CC(=O)C=C[C@]4(C)[C@@]3(F)[C@@H](O)C[C@@]21C [Clobetasol propionate]	98.2	94.4	94.5	97.3	92.3	90.1	88.3	94.5
COc1ccc(CN(CCN(C)C)c2ccccn2)cc1 [Pyrilamine Maleate]	102	99.1	101	112	99.5	106	99.9	124
CCCN(CCC)S(=O)(=O)c1ccc(C(=O)O)cc1 [Probenecid]	103	109	108	110	101	104	109	115
CCOC(=O)c1c(C)n(C)c2ccc(O)cc12 [Mecarbinate]	102	102	101	113	101	99.4	106	110
Oc1ncnc2[nH]ncc12 [Allopurinol]	114	108	106	109	105	103	106	110
C[N+]1(C)CCC(=C(c2ccccc2)c2ccccc2)CC1 [Diphemanil methylsulfate]	104	100	104	104	102	104	106	100
O=C1Cc2cc(CCN3CCN(c4nsc5ccccc45)CC3)c(Cl)cc2N1 [Ziprasidone hydrochloride]	105	101	106	102	107	98.2	104	98.4
Nc1ccc(/N=N/c2ccccc2)c(N)n1 [Phenazopyridine HCl]	103	98.3	101	112	104	103	114	108
CO[C@H]1O[C@@H]2O[C@@]3(C)CC[C@H]4[C@H](C)CC[C@@H]([C@H]1C)[C@@]24OO3 [Artemether]	104	103	100	60.3	103	102	98.3	93.2
CCOC(=O)C1=C(C)NC(C)=C(C(=O)OCC)C1c1ccccc1/C=C/C(=O)OC(C)(C)C [Lacidipine]	109	102	100	102	106	104	106	106
CCN(CC)CC#CCOC(=O)C(O)(c1ccccc1)C1CCCCC1 (stereo unspecified) [Oxybutynin chloride]	94.2	99.1	98.7	98.8	104	96.3	91.2	107
COc1ccccc1OCC(O)CN1CCN(CC(=O)Nc2c(C)cccc2C)CC1 (stereo unspecified) [Ranolazine]	85	102	98	112	105	102	107	118
N=C(N)N/N=C/c1c(Cl)cccc1Cl [Guanabenz acetate]	96.3	113	105	99.1	101	99.6	98.7	98.9
CC(S)C(=O)NCC(=O)O (stereo unspecified) [Tiopronin]	95.4	102	104	105	99.2	98.9	101	103
NC(=O)c1ncn([C@@H]2O[C@H](CO)[C@@H](O)[C@H]2O)c1N [Acadesine]	90.2	102	102	116	103	103	110	117
C=CC(=O)Nc1cc(Nc2nccc(-c3cn(C)c4ccccc34)n2)c(OC)cc1N(C)CCN(C)C	97.1	94.4	91.5	104	95.5	93.1	89.4	108

SMILES	relative cell viability [1]	relative cell viability [2]	relative cell viability [3]	relative cell viability [4]	relative cell viability [5]	relative cell viability [6]	relative cell viability [7]	relative cell viability [8]
CC(C)NCC(O)COc1cccc2ccccc12 (stereo unspecified) [Propranolol HCl]	99.8	109	103	109	107	100	92.5	106
O=C(NCCN1CCOCC1)c1ccc(Cl)cc1 [Moclobemide]	113	111	102	120	108	100	119	121
NCCCC(O)(P(=O)(O)O)P(=O)(O)O [Alendronate]	104	102	106	109	99.2	105	107	109
CN(C)CCC(c1ccc(Cl)cc1)c1ccccn1 (stereo unspecified) [Chlorpheniramine Maleate]	87.2	101	98.4	117	101	114	105	121
Cc1cnc(C(=O)NCCc2ccc(S(=O)(=O)NC(=O)NC3CCCCC3)cc2)cn1 [Glipizide]	109	108	108	109	106	97.1	106	110
CCC1=C(C)CN(C(=O)NCCc2ccc(S(=O)(=O)NC(=O)N[C@H]3CC[C@H](C)CC3)cc2)C1=O [Glimepiride]	93.1	96.3	95.2	106	88.9	77.4	94.7	105
OCCOCCN1CCN(C2=Nc3ccccc3Sc3ccccc32)CC1 [Quetiapine fumarate]	98.9	104	106	104	103	106	108	108
CCN1CC(CCN2CCOCC2)C(c2ccccc2)(c2ccccc2)C1=O (stereo unspecified) [Doxapram HCl]	102	104	100	107	116	103	106	112
CNC(=O)c1ccccc1Sc1ccc2c(/C=C/c3ccccn3)n[nH]c2c1 [Axitinib]	110	114	117	116	105	108	112	111
CC1CNc2c(cccc2S(=O)(=O)N[C@@H](CCCNC(=N)N)C(=O)N2CC[C@@H](C)C[C@@H]2C(=O)O)C1 (stereo partly specified) [Argatroban]	97.7	97.5	94.6	106	97.3	95.6	97.6	106
O=C(O)c1cn(C2CC2)c2cc(N3CCNCC3)c(F)cc2c1=O [Ciprofloxacin]	107	100	99.7	121	97.4	99.2	107	121
CC1=C(/C=C/C(C)=C/C=C/C(C)=C/C=C/C=C(C)/C=C/C=C(C)/C=C/C2=C(C)CCCC2(C)C)C(C)(C)CCC1 [Beta Carotene]	96.9	95.3	99.9	104	104	92.9	104	104
CCN[C@H]1CN(CCCOC)S(=O)(=O)c2sc(S(N)(=O)=O)cc21 [Brinzolamide]	101	84.5	62.4	3.36	98.2	81.9	57.5	3.09
CC(C)(C)NC(=O)[C@H]1CC[C@H]2[C@@H]3CC[C@H]4NC(=O)C=C[C@]4(C)[C@H]3CC[C@]12C [Finasteride]	100	106	106	117	115	110	111	113
Clc1ccc2c(c1)CCc1cccnc1C2=C1CCNCC1 [Desloratadine]	92.5	109	102	97	105	97.5	104	103
CNCCCC12CCC(c3ccccc31)c1ccccc12 [Maprotiline hydrochloride]	98.7	103	93.4	83.3	98.7	102	102	87.7
COc1ccc(CN2CCN(C(c3ccc(F)cc3)c3ccc(F)cc3)CC2)c(OC)c1OC [Lomerizine HCl]	96.9	105	108	106	68.3	102	106	108
CC(=O)OCC(=O)[C@@]1(O)CC[C@H]2[C@@H]3CCC4=CC(=O)CC[C@]4(C)[C@H]3C(=O)C[C@@]21C [Cortisone acetate]	99.7	98.2	98.1	108	94.7	94.2	93.2	103
CC[C@H](C)[C@H](N)C1=N[C@H](C(=O)N[C@@H](CC(C)C)C(=O)N[C@H](CCC(=O)[O-])C(=O)N[C@H](C(=O)N[C@H]2CCCCNC(=O)[C@H](CC(N)=O)NC(=O)[C@@H](CC(=O)[O-])NC(=O)[C@H](Cc3cnc[nH]3)NC(=O)[C@@H](Cc3ccccc3)NC(=O)[C@H]([C@@H](C)CC)NC(=O)[C@@H](CCCN)NC2=O)[C@@H](C)CC)CS1.[Zn+2] [Bacitracin zinc]	95.4	107	109	123	105	107	109	117
COc1ccc(CC2c3cc(OC)c(OC)cc3CC[N+]2(C)CCC(=O)OCCCCCOC(=O)CC[N+]2(C)CCc3cc(OC)c(OC)cc3C2Cc2ccc(OC)c(OC)c2)cc1OC (stereo unspecified) [Atracurium besylate]	104	96.7	91.2	23.1	101	93.3	95.7	18.9
NCCCC[C@H](N[C@@H](CCc1ccccc1)C(=O)O)C(=O)N1CCC[C@H]1C(=O)O [Lisinopril]	111	94.9	100	107	101	94.7	107	108
